# Shown are actives, neighbours in structure and some others; about 1.6% of the full set was active somewhere.
# ALOX12 inh = Primary qHTS assay for inhibitors of human arachidonate 12S-lipoxygenase (ALOX12): Round 2; hit rate 1.1% among 580,000; Potency, µM (doses to about 108 µM), without a hit: at the highest dose activity change, negative = inhibition, actives largely listed as inhibitors; Polyunsaturated fatty acid lipoxygenase ALOX12 (Homo sapiens), P18054; purified 12hLO, xylenol orange hydroperoxide absorbance; AID 1671190, 2021; also: % is scaled to controls: 0 for no effect and ±100 for the full control effect
# Target sequence (P18054 whole entry, looked up): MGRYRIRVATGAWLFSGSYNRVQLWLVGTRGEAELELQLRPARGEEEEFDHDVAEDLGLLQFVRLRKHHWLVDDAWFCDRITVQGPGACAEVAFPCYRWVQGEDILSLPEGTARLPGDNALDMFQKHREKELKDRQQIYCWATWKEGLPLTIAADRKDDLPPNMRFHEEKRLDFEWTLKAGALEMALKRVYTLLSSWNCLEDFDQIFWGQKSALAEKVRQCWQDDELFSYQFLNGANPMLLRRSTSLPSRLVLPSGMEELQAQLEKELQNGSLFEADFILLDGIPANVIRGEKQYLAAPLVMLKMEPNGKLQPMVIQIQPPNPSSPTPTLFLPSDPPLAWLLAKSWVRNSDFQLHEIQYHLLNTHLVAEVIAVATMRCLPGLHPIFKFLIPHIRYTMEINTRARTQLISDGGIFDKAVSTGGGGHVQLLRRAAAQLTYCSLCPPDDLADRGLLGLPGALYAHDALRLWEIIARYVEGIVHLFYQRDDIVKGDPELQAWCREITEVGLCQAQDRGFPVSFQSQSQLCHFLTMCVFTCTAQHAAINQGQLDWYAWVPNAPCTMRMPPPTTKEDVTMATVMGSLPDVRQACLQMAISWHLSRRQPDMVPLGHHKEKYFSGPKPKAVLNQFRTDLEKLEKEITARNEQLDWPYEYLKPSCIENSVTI
#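 Hydroperoxide product was detected by ferrous iron/xylenol orange as the 573 to 405 nm absorbance ratio. Arachidonic acid at 40 uM (final) was turned over for 30 min at room temperature by 150 nM human 12hLO, pH 7.0 Hepes buffer, after 15 min compound preincubation.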
# Mito fusion yeast = qHTS Assay for Small Molecule Inhibitors of Mitochondrial Division or Activators of Mitochondrial Fusion. S. cerevisiae fusion-defective mutant growth rescue, CellTiterGlo 48 h. hit rate 0.23% among 320,000. Potency, µM (highest dose often 46.1 µM), for inactives: at the top dose growth rescue (activation), hits mostly activators; also: % of control where 0% means no effect; nearly all actives have a fitted effect of over 45% in size
#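 Yeast fusion mutant, YPEG (non-fermentable carbon), compound, 48 h at 37C non-permissive; CellTiterGlo added, 10 min RT, luminescence read. Rescued growth = division inhibition.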
# FUS yeast rescue = qHTS for Suppressors of FUS Proteinopathy: Primary screen using FUS-linked yeast assay. S. cerevisiae FUS-expressing, growth rescue, OD600, 24 h. AID 1347120, 2019. Potency, µM (titrated, usually from 76.6 µM), hits mostly activators. hit rate 0.24% among 390,000;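 also: plate controls were DMSO vehicle for no effect and reference control for full effect; nearly all actives have a fitted effect of over 55% in size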
#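 Absorbance at 600 nm, taken 24hr after compound addition, measured rescue of FUS-yeast growth at 30C. Induction used 2% galactose with seeding at OD 0.005. Controls: CP55940 from 92uM final, DMSO only.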
# gsp antagonist = qHTS for Antagonists of gsp, the Etiologic Mutation Responsible for Fibrous Dysplasia/McCune-Albright Syndrome: qHTS | Potency, µM (top dose mostly 76.9 µM), for the others: at the top dose activity change, negative = inhibition, hits mostly inhibitors | AID 624288, 2012 | hit rate 0.4% among 340,000 | gsp-mutant cells, cAMP HTRF, 30 min; calls by dose curve; cell line not stated here;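 also: intracellular cAMP measured with PDE inhibitor Ro 20-1724 present during compound exposure; % is scaled to controls: 0 for no effect and ±100 for the full control effect; nearly all actives have a fitted effect of over 65% in size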
#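 Cells, 2000/well, grown 16–24 h in DMEM 10% FBS with 0.5 mg/ml G418, then compounds plus […] (300 uM addition stock), 30 min at 37C. cAMP read by HTRF (cAMP-d2 and anti-cAMP antibody-K in lysis buffer) after 30 min RT.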
# gsp agonist = qHTS for Agonist of gsp, the Etiologic Mutation Responsible for Fibrous Dysplasia/McCune-Albright Syndrome: qHTS | hit rate 0.13% among 340,000 | Potency, µM (series often up to 76.9 µM), inactives show top-dose activation (cAMP increase), hits mostly activators | gsp mutant cells, cAMP HTRF, 30 min; active = well fitted activation curve with a large enough effect; inconclusive = small, poorly fitted or top-dose-only effect, or another doubt; inactive = no such curve, though single readings can be large or run the other way; cell line not stated here;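 also: phosphodiesterase inhibitor Ro 20-1724 added with compounds to block cAMP breakdown; nearly all actives have a fitted effect of over 60% in size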
#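 Cells stably selected in G418 were plated at 2000/well, grown 16-24 hr, then given compounds in DMSO with the PDE inhibitor […] (300 uM solution added) for 30 min at 37C; cAMP was read by HTRF.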
# Active calls of the source: *; i = inactive; ? = inconclusive; / = not tested or not shown; [ ] = another dose, or the depositor's remark. Unless noted, calls follow the shape of the dose curve; as a rule, active = well fitted curve in the direction sought with a large enough effect; inconclusive = small, poorly fitted or top-dose-only effect, or another doubt; inactive = no such curve, though single readings can be large; an effect the other way counts as inactive or inconclusive. Potency is read from the fitted curve at half-maximal effect.
SMILES,ALOX12 inh,Mito fusion yeast,FUS yeast rescue,gsp antagonist,gsp agonist
COC(=O)C1=C(C)NC(=S)NC1c1ccc(-c2cc(Cl)ccc2Cl)o1 (stereo not given),18µM*,5%,i,-27%,11%[15.4 µM]
CCOC(=O)CSc1ccc2nnc(-c3ccccc3)n2n1,-17%,1%,i,14%,?
Cc1cc(SCC(=O)c2ccc(O)c(O)c2)n2nc(C)c(-c3ccccc3)c2n1,40µM*,0%,i,-23%,?
CCc1nnc(NS(=O)(=O)c2ccc(NC(=S)NC(=O)/C=C/c3ccccc3)cc2)s1,22µM*,-1%,i,-20%,-25%[15.4 µM]
CCN(CC)S(=O)(=O)c1ccc(Cl)c(NC(=O)COc2ccc3c(C)cc(=O)oc3c2)c1,-10%,-2%,/,2%,8%
CCC[C@H](NC(=O)C(C#N)=Cc1cccc(Br)n1)c1ccccc1,7.7µM*,/,/,/,/
COc1ccc(-c2nc(C#N)c(NC(C)c3ccccc3)o2)cc1 (stereo not given),1%,/,/,/,/
CNC(=S)N/N=C1\CC(c2ccccc2)Oc2ccccc21 (stereo not given),40µM*,14%,i,-7%,-2%[15.4 µM]
CC(=O)c1ccc(S(=O)(=O)Nc2cccc(-n3cnnn3)c2)cc1,-15%,13%,i,-20%,?
C=CCOc1ccc(C2C(C(=O)c3ccco3)=C(O)C(=O)N2Cc2cccnc2)cc1 (stereo not given),-14%,2%,i,14%,28µM*
Cc1ccc(C)n1-c1sc2c(c1C(=O)O)CCCC2,?,7%,i,-4%,-1%[15.4 µM]
O=C(C1CCCC1)N1CC2(CCN(Cc3ccccn3)CC2)Cc2ccccc21,0%[12.5 µM],/,/,/,/
CCCC(=O)N1CCN(c2ccc(NC(=S)NC(=O)c3cccc(C)c3)cc2)CC1,16µM*,2%,i,?,6%[15.4 µM]
CC1(COc2ccccc2)COc2ccc(C(=O)NCc3ccncc3)cc2N1 (stereo not given),28µM*,/,/,/,/
COc1ccc(OC)c2c1C(=O)C(Cl)=C(Cl)C2=O,?,2%,i,35µM*,-69%
Cc1ccc(-c2cc(C(=O)NCCCN3CCOCC3)c3ccccc3n2)cc1C,-18%,6.3µM*,i,13%,-3%[15.4 µM]
COC(=O)c1cc(CSc2nc3ccccc3c(=O)n2C)oc1C,-3%,3%,i,35µM*,-16%
COc1cc2nc(C)n(CC(=O)NC3CCCc4c3[nH]c3ccccc43)c(=O)c2cc1OC (stereo not given),45µM*,/,/,/,/
COc1ccc(/C=C2\SC(=S)N(CCC(=O)Nc3ccccc3C(=O)O)C2=O)cc1,0%,5%,i,-12%,16%
Cc1c(Cl)cccc1Nc1nc(N)nc(CSc2nc3ccccc3s2)n1,-35%,8.9µM*,?,8%,-13%
CC(OC(=O)c1ccc(O)cc1)C(=O)Nc1ccccc1OC(F)F (stereo not given),11%,/,/,/,/
O=C(CCCSc1nnc(SCCCC(=O)c2ccc(F)cc2)s1)c1ccc(F)cc1,20%,-4%,i,-16%,-49%
CCN(C(=O)Cn1nc(Cc2cccnc2)c2ccccc2c1=O)c1ccc(C)c(C)c1,4%,/,/,/,/
OC[C@@H]1O[C@H](CNCc2cccc(Cl)c2)[C@H](N2CCOCC2)[C@@H]1O,3%[176 µM],/,/,/,/
COc1cc(Cl)c(S(=O)(=O)N2CCCC2)cc1Cl,4%,4%,i,7%,-10%
SMILES,ALOX12 inh,Mito fusion yeast,FUS yeast rescue,gsp antagonist,gsp agonist
Cc1ccc(C(=O)NC(=S)Nc2ccccc2C(F)(F)F)cc1C,?,0%,i,2%,6%
COC(=O)C1=C(C)N(Cc2ccccc2)C(=S)NC1c1cccc(OC)c1 (stereo not given),32µM*,/,/,/,/
COc1ccc(S(=O)(=O)NCCc2ccccc2)cc1-c1noc(C(C)(C)C)n1,3%,/,/,/,/
CC(=O)c1c[nH]c(C(=O)NC(c2cccc(F)c2)c2nccn2C)c1 (stereo not given),22µM*,/,/,/,/
COc1ccc(C(=O)N2CCN(c3oc(-c4ccccc4OC)nc3C#N)CC2)cc1,4%,/,/,/,/
Oc1ccc(CNc2cccc(F)c2F)c2cccnc12,/,1%,/,/,/
Cc1c(C(=O)c2ccc(Cl)cc2Cl)cnc2cc3c(cc12)OCO3,0%,13µM*,i,?,-18%
Cc1cccc(C)c1NC(=O)C(c1ccc(C#N)cc1)n1c(=O)c(-c2ccco2)nc2ccccc21 (stereo not given),11µM*,/,i,/,/
O=C(NC1CCN(c2cc(C(F)(F)F)ncn2)CC1)c1ccccc1,45µM*,/,/,/,/
CCN(CC(=O)NCc1ccc(F)cc1)Cc1nc2ccccc2c(=O)[nH]1,0%,2%,i,1%,-15%
COC(=O)c1cc(-c2ccc(C)o2)nc2ccccc12,6.3µM*,13%,/,3%,27%
CCN(CC)c1ncnc2c1ncn2[C@H]1CN(Cc2ccc(-c3ccccc3)cc2)C[C@@H](CO)O1,-14%,/,28µM*,/,/
COc1nc2nc(CCc3ccccc3)n(C)c2cc1-c1ccnc(C)c1,1%[176 µM],/,/,/,/
Cc1cccc(CNc2cc(-c3c(C)noc3C)ncn2)c1,-15%,/,/,/,/
CCOC(=O)N1CCC(N2CCN(c3cc(C)ccc3C)CC2)CC1,6.3µM*,2%,i,3%,-8%
CCOC(=O)c1c(NC(=O)C(C)OC(=O)C2=COCCO2)sc2c1CCCC2 (stereo not given),/,?,i,22µM*,-16%
CCOc1cc(/C=N/Nc2ccc(S(=O)(=O)Nc3ccccc3C(=O)O)cc2[N+](=O)[O-])cc(Cl)c1O,35µM*,/,i,/,4%
CC(C)C(=O)Nc1ccc(NC(=O)c2cccs2)cn1,45µM*,1%,i,4%,-7%
COc1ccc(C(=O)OCC(=O)N2c3ccccc3Sc3ccccc32)cc1OC,-7%,/,/,/,/
S=c1nc[nH]c2c1sc1nc(-c3ccccc3)c3c(c12)CCCC3,45µM*,23%,i,-7%,?
Cc1cc(=O)oc2c1ccc1oc(/C(=N/O)c3ccccc3)c(C)c12,-19%,?,i,7%,2%
CCC(=O)N1CCN(c2nc3c(s2)CC(C(=O)NCc2ccccc2)CC3)CC1 (stereo not given),33%,/,/,/,/
COc1ccc(CCN(C)c2ccc(C(N)=O)cc2[N+](=O)[O-])cc1OC,-16%,7%,i,2%,?
COC(=O)C1=C(C)OC(N)=C(C#N)C1c1ccccc1 (stereo not given),-1%,0%,i,-4%,1%
COc1ccc(/C=N/NC(=O)c2[nH]nc3c2CCc2ccccc2-3)cc1OC,-14%,7%,i,18%,26%
Cc1ccc(-c2cc(C(=O)O)c3cccc(C)c3n2)s1,11µM*,/,/,/,/
CCOC(=O)/C(C#N)=C\c1c(OCC)n(CC)c2ccccc12,-18%,29%,i,25µM*,-3%[15.4 µM]
CC1(C)[C@H](Cc2cc(CC3CCCCC3)on2)C[C@@H]1NC(=O)c1ccco1,1%[176 µM],/,/,/,/

# Screening results: PubChem, National Center for Advancing Translational Sciences (NCATS)
